GPR151 ag – human GPR151 activation; Q8TDV0; PathHunter beta-arrestin GPR151 cells, luminescence; activation, % at 11.2 µM; actives 1% (n = 650,000); AID 1508602; in the data active means activation above about 4.9%
FBW7 activator – human FBW7 E3 ligase activation, primary screen. Q969H0. AlphaScreen FBW7–phospho-cyclin E peptide binding, activator screen. normalized activity (activation), % at 26.1 µM. actives 0.13% (n = 650,000); in the data active means normalized activity above about 1.9%;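 further: purified mutant Fbw7 with reduced substrate affinity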
Target sequence (Q969H0 whole entry, looked up): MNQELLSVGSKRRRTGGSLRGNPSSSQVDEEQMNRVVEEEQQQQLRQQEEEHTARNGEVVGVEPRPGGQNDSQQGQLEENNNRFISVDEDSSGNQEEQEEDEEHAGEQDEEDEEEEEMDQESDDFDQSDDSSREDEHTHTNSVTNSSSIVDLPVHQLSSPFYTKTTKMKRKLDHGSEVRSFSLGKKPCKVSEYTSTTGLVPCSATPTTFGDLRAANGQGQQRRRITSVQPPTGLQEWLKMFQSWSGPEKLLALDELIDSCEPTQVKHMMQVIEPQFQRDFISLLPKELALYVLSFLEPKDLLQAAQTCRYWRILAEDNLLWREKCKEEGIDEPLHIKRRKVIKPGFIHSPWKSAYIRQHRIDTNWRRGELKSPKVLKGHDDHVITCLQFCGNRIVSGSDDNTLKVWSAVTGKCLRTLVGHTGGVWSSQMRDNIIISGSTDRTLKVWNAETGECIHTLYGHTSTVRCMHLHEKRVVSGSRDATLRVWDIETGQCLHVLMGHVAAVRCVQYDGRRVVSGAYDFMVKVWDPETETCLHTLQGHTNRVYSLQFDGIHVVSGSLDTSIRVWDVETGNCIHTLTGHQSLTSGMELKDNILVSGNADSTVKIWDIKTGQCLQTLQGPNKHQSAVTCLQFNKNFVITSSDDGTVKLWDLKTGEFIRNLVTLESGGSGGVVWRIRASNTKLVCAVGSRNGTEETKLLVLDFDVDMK
TEAD-YAP block – TEAD-YAP interaction inhibition; actives 1.4% (n = 640,000); HEK-TIYL cells, TEAD-Gal4/YAP UAS-luciferase luminescence; AID 1259422; inhibition, % at 9.12 µM; in the data active means inhibition above about 32%
MITF inh – blocks human microphthalmia-associated transcription factor. O75030. inhibition, % at 2.6 µM. AlphaScreen MITF homodimerization, bead proximity signal. actives 0.91% (n = 650,000); in the data active means inhibition above about 50%
MITF confirm – human MITF inhibition, confirmation. AID 1259372. AlphaScreen MITF homodimerization, biotin/His-MITF beads. inhibition, % at 2.6 µM. shares compounds with MITF inh. actives 16% (n = 4,700);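 active means inhibition above a cutoff derived from the DMSO control wells, cut at about 28% in these data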;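 further: inhibitors lower the bead chemiluminescence by keeping MITF from dimerizing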
AS interf DR – AlphaScreen optical interference, dose response counter-screen. shares compounds with MITF inh. AlphaScreen optical interference counterscreen, cell-free. IC50, µM. actives 6% (n = 480); call rule not given here
AS interf ctr – optically interferes with AlphaScreen signal; AID 1259376; shares compounds with MITF inh; actives 7.6% (n = 4,700); inhibition, % at 2.6 µM; LysRS AlphaScreen counterscreen, signal interference, triplicate;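 active means inhibition above a cutoff derived from the DMSO control wells, cut at about 30% in these data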
A number is an active result. The list is not random: actives were taken first. Their share in the collection is about 3.4%.

C[C@@H]1NC(=O)[C@H]2CN(C(=O)NC3CCCCC3)CCN2C1=O was read as GPR151 ag inactive, FBW7 activator inactive, TEAD-YAP block inactive, MITF inh 77, MITF confirm 74, AS interf DR inactive and AS interf ctr inactive.
Cc1ccc(Cn2cnc3c(cnn3CCNC(=O)COc3ccc(Cl)cc3Cl)c2=O)cc1 was read as GPR151 ag inactive, FBW7 activator inactive, TEAD-YAP block inactive and MITF inh inactive.
Screening Cc1cc(C)n2nc(C(=O)N/N=C/c3cc(Cl)cc([N+](=O)[O-])c3O)nc2n1 returned GPR151 ag inactive, FBW7 activator inactive, TEAD-YAP block inactive and MITF inh inactive.
`COC(=O)c1cc2cccc(OC)c2oc1=O` gave GPR151 ag inactive, FBW7 activator inactive, TEAD-YAP block inactive and MITF inh inactive.
`O=C1NC(=Nc2ccccc2)S/C1=C/c1ccccc1` gave GPR151 ag inactive, FBW7 activator inactive, TEAD-YAP block inactive and MITF inh inactive.
For COc1cccc(CN2CCN(C3CCCC3)CC2)c1OC the results were GPR151 ag inactive, FBW7 activator inactive, TEAD-YAP block inactive, MITF inh 61, MITF confirm inactive and AS interf ctr inactive.
For C=CCn1c(SCC2OCCO2)nc2cc(C(=O)NCc3ccco3)ccc2c1=O the results were GPR151 ag inactive, FBW7 activator inactive, TEAD-YAP block inactive, MITF inh 67, MITF confirm inactive and AS interf ctr inactive.
`Cc1cccc(NCc2cccc([N+](=O)[O-])c2)c1` gave GPR151 ag inactive, FBW7 activator inactive, TEAD-YAP block inactive, MITF inh 68.5, MITF confirm inactive and AS interf ctr inactive.
`CN(C(=O)C1CC1)c1ccccc1C(=O)NCc1ccccc1` gave GPR151 ag inactive, FBW7 activator inactive, TEAD-YAP block inactive and MITF inh inactive.
`O=C(Nc1ccc(OC(F)(F)F)cc1)c1ccc(N2CC3CC(C2)c2cccc(=O)n2C3)c(NC(=O)c2ccc(Br)o2)c1` (configuration not stated) gave GPR151 ag inactive, FBW7 activator inactive, TEAD-YAP block inactive and MITF inh inactive.
For COc1ccc(C/C(C)=N/Nc2nc3ccccc3[nH]2)cc1 the results were GPR151 ag inactive, FBW7 activator inactive, TEAD-YAP block inactive, MITF inh 67, MITF confirm inactive and AS interf ctr 38.
Screening COc1ccc(NC(=O)CCSC)cc1S(N)(=O)=O returned GPR151 ag inactive, FBW7 activator inactive, TEAD-YAP block inactive and MITF inh inactive.
COC(=O)c1ccc(CN2CCN(Cc3ccc4c(c3)OCO4)CC2)cc1 was read as GPR151 ag inactive, FBW7 activator inactive, TEAD-YAP block inactive, MITF inh 56, MITF confirm inactive and AS interf ctr inactive.
CCOC(=O)c1cnc(-n2[nH]c(C)cc2=O)[nH]c1=O was read as GPR151 ag inactive, FBW7 activator inactive, TEAD-YAP block inactive, MITF inh 84.3, MITF confirm 97.7 and AS interf ctr 96.4.
CN1CCN(Cc2c(O)ccc3c(=O)c(Oc4ccc(-c5ccccc5)cc4)c(C(F)(F)F)oc23)CC1 was read as GPR151 ag inactive, FBW7 activator inactive, TEAD-YAP block inactive and MITF inh inactive.
Screening O=S(=O)(c1ccc(Cl)cc1)N1CCN(C2CCN(Cc3ccccc3)CC2)CC1 returned GPR151 ag inactive, FBW7 activator inactive, TEAD-YAP block inactive and MITF inh inactive.
For Cc1ccc2nc(NC(=O)c3ccc([N+](=O)[O-])cc3)sc2c1 the results were GPR151 ag inactive, FBW7 activator inactive, TEAD-YAP block inactive and MITF inh inactive.
For CCN(CC)c1ccc(Nc2ncnc3ccc(Br)cc23)cc1 the results were GPR151 ag inactive, FBW7 activator inactive, TEAD-YAP block inactive and MITF inh inactive.
For COc1ccccc1CNc1ccccc1SC the results were GPR151 ag inactive, FBW7 activator inactive, TEAD-YAP block inactive and MITF inh inactive.
CCN1CCN(CCC(=O)Nc2ccc3c(c2)OCCO3)CC1 was read as GPR151 ag inactive, FBW7 activator inactive, TEAD-YAP block inactive, MITF inh 104.0, MITF confirm inactive and AS interf ctr inactive.
For N#Cc1ccc(CN2C(=O)C(=O)N(Cc3ccccc3)C2=O)cc1 the results were GPR151 ag inactive, FBW7 activator inactive, TEAD-YAP block inactive and MITF inh inactive.
Cc1n[nH]c(=S)n1/N=C/c1ccccc1F was read as GPR151 ag inactive, FBW7 activator inactive, TEAD-YAP block inactive, MITF inh 70, MITF confirm inactive and AS interf ctr inactive.
C=C(C)COc1c(Br)cc(C#N)cc1OC was read as GPR151 ag inactive, FBW7 activator inactive, TEAD-YAP block inactive and MITF inh inactive.
For COc1ccc(C2=NN(C(=O)c3ccccc3)C(c3cccc([N+](=O)[O-])c3)C2)cc1 (configuration not stated) the results were GPR151 ag inactive, FBW7 activator inactive, TEAD-YAP block inactive and MITF inh inactive.
For Cc1cc(Br)c(Cl)cc1NC(=O)CN1C(=O)C2C3C=CC(C3)C2C1=O (configuration not stated) the results were GPR151 ag inactive, FBW7 activator inactive, TEAD-YAP block inactive and MITF inh inactive.
For COc1ccc(-c2nnc3ccc(SCC(=O)N4CCc5ccccc54)nn23)cc1OC the results were GPR151 ag inactive, FBW7 activator inactive, TEAD-YAP block inactive and MITF inh inactive.
O=C1N[C@@H](CC2CCCCC2)C(=O)N2CCN(C(=O)Nc3ccccc3)C[C@H]12 was read as GPR151 ag inactive, FBW7 activator inactive, TEAD-YAP block inactive, MITF inh 77, MITF confirm 70, AS interf DR inactive and AS interf ctr inactive.
`C/C(=N/NC(=O)CNC(=O)c1ccccc1F)c1cccc([N+](=O)[O-])c1` gave GPR151 ag inactive, FBW7 activator inactive, TEAD-YAP block inactive and MITF inh inactive.
`Cc1[nH]c(=O)[nH]c1C(=O)CCCCC(=O)OCC(=O)c1ccc(Br)cc1` gave GPR151 ag inactive, FBW7 activator inactive, TEAD-YAP block inactive, MITF inh 114, MITF confirm 112 and AS interf ctr 93.
Screening Fc1ccc(-c2cc(NCCCn3ccnc3)nc(-c3ccccc3)n2)cc1 returned GPR151 ag inactive, FBW7 activator inactive, TEAD-YAP block inactive, MITF inh 55, MITF confirm 34 and AS interf ctr 42.

Bioassay records: PubChem, The Scripps Research Institute Molecular Screening Center
